Inconclusive results are not listed. Where a call stands in place of a potency, no number is given. A number with no mark means an inactive call. Active and inactive are the calls of the source. The call rests on the fitted dose curve; in most records, active means well fitted curve in the direction sought with a large enough effect; inconclusive means small, poorly fitted or top-dose-only effect, or another doubt; inactive means no such curve, though single readings can be large; an effect the other way counts as inactive or inconclusive.
Columns and labels:
[1] = target: Rap guanine nucleotide exchange factor 3 (Homo sapiens) (UniProt O95398); assay: Confirmatory qHTS for antagonist of cAMP-regulated guanine nucleotide exchange factor 3 (EPAC1) (AID 1645880); further: nearly all actives have a fitted effect of over 55% in size; further: potency means the concentration at half of the fitted maximal effect
Chain of Rap guanine nucleotide exchange factor 3 (Homo sapiens) (O95398 whole entry, looked up): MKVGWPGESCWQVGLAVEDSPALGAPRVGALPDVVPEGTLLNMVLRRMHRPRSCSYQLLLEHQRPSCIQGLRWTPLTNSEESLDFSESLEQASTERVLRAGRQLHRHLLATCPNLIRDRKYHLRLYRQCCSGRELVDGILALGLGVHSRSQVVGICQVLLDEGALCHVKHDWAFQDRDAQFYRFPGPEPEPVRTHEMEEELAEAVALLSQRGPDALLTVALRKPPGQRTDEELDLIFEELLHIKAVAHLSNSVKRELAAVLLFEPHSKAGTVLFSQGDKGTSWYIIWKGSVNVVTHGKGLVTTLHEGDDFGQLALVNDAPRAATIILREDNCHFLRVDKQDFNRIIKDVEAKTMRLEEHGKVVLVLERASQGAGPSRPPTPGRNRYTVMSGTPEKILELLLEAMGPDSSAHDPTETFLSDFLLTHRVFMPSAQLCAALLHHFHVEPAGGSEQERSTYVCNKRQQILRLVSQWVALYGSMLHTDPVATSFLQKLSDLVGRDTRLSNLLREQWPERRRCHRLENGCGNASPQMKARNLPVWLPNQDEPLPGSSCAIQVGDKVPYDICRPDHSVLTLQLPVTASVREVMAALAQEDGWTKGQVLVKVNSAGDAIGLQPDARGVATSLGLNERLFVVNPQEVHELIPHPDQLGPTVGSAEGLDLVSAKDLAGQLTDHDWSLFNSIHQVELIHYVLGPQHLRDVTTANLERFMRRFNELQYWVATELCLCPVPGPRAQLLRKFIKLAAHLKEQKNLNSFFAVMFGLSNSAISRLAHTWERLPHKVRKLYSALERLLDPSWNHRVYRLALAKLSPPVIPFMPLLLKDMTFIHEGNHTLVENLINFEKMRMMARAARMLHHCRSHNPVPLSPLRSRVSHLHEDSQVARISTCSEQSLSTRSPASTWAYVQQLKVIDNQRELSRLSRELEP
Outline: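 Released BODIPY-GDP fluoresces less than Rap1-bound BODIPY-GDP; the signal is followed at 480/540 nm at 5-min intervals over 30 min, after 5 min at room temperature. Reactions contain 100 nM EPAC1, 250 nM RAP1B-BODIPY-GDP and 50 uM GDP; results are normalized to ATA and DMSO.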

[2] = target: Rap guanine nucleotide exchange factor 3 (Homo sapiens) (UniProt O95398); assay: Confirmatory qHTS for agonist of cAMP-regulated guanine nucleotide exchange factor 3 (EPAC1) (AID 1645881);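 further: EPAC1 catalysed release of BODIPY-GDP from Rap1B seen as fluorescence loss; nearly all actives have a fitted effect of over 75% in size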
[3] = target: Rap guanine nucleotide exchange factor 4 (Homo sapiens) (UniProt Q8WZA2); assay: Confirmatory qHTS for agonist of cAMP-regulated guanine nucleotide exchange factor 4 (EPAC2) (AID 1645884);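 further: nucleotide exchange releases bodipy-GDP from Rap1 and this lowers its fluorescence; nearly all actives have a fitted effect of over 65% in size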
Chain of Rap guanine nucleotide exchange factor 4 (Homo sapiens) (Q8WZA2 whole entry, looked up): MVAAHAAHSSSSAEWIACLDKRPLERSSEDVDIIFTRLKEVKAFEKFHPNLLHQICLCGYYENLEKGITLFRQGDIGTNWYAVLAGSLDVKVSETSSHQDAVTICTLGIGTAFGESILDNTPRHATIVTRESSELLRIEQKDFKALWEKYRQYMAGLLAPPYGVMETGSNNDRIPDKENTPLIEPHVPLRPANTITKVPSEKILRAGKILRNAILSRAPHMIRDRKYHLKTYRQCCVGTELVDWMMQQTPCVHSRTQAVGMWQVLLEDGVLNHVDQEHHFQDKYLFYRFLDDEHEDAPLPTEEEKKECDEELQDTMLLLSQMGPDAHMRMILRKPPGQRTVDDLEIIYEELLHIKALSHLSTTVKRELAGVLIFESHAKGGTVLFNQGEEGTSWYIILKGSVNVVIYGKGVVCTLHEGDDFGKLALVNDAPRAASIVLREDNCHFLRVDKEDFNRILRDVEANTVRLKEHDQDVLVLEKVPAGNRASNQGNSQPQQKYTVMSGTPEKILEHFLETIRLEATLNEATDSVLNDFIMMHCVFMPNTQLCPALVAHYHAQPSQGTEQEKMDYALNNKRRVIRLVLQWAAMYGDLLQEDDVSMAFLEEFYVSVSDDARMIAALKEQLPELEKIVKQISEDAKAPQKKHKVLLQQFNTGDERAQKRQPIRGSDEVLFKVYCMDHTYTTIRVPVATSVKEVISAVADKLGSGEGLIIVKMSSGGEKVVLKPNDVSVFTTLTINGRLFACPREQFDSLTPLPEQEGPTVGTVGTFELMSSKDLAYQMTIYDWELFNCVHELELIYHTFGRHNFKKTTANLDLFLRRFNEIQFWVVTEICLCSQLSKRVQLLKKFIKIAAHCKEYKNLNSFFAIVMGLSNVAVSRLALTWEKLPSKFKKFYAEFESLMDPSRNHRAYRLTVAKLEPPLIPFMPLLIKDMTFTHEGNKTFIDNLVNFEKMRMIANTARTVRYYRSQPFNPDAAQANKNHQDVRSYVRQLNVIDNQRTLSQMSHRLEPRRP

[4] = target: Rap guanine nucleotide exchange factor 4 (Homo sapiens) (UniProt Q8WZA2); assay: Confirmatory qHTS for antagonist of cAMP-regulated guanine nucleotide exchange factor 4 (EPAC2) (AID 1645885); further: nearly all actives have a fitted effect of over 25% in size; further: potency means the concentration at half of the fitted maximal effect
[5] = target: Rap guanine nucleotide exchange factor 3 (Homo sapiens) (UniProt O95398); assay: Counterscreen qHTS for antagonist of cAMP-regulated guanine nucleotide exchange factor 3 (EPAC1) (AID 1645888)
Outline: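 Measured: fluorescence of BODIPY-GDP bound to Rap1B, which falls as exchange proceeds. Conditions include 50 uM competing GDP, 5 and 30 min reads, and a later cAMP challenge for antagonist detection.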

For `Cc1ccc(-c2cc(C(=O)Nc3ccc4c(c3)OCCO4)c3ccccc3n2)cc1`, the Potency [1] was “inactive”, the Potency [2] was “inactive” and the activation [3] was 9.86% [at 17.1 µM, percent relative to cAMP agonist control]. The Potency [4] was “inactive” and the activity change, negative = inhibition [5] was 3.98% [at 30.8 µM].

`CCOc1ccc(N2CC(c3nc4ccccc4n3Cc3cccc(Cl)c3)CC2=O)cc1` (stereo not given) was tested, and the Potency [1] was “inactive”, the Potency [2] was “inactive” and the Potency [3] was “inactive”. The Potency [4] was “inactive” and the Potency [5] was “inactive”.

For `COc1ccc(C=NNc2ccc(S(=O)(=O)Nc3ccccc3C(=O)O)cc2[N+](=O)[O-])c(OC)c1`, the Potency [1] was 15.1 µM (active), the Potency [2] was “inactive” and the Potency [3] was “inactive”. For the same compound, the Potency [4] was “inactive” and the Potency [5] was “inactive”.

For `COc1ccc(S(=O)(=O)Nc2cccc(F)c2)cc1C`, the Potency [1] was “inactive”, the Potency [2] was “inactive” and the activation [3] was 1.76% [at 17.1 µM, percent relative to cAMP agonist control]. The Potency [4] was “inactive” and the activity change, negative = inhibition [5] was -14.5% [at 30.8 µM].

`CCOc1ccc2nc(NC(=O)CSc3nc(-c4ccccc4)c(C#N)c(=O)[nH]3)sc2c1` was tested, and the Potency [1] was 56.2 µM (active), the Potency [2] was “inactive” and the activation [3] was 2.22% [at 17.1 µM, percent relative to cAMP agonist control]. The Potency [4] was “inactive” and the activity change, negative = inhibition [5] was -3.89% [at 30.8 µM].

With `CCN(CC)c1ccc(Nc2nc(-c3cccnc3)cs2)cc1` the Potency [1] was “inactive”, the Potency [2] was “inactive” and the Potency [3] was “inactive”. The Potency [4] was “inactive” and the Potency [5] was “inactive”.

With `CC1Cc2cc(/C=C3/SC(=S)NC3=O)ccc2O1` (stereo not given) the Potency [1] was 30.1 µM (active), the Potency [2] was “inactive” and the Potency [3] was “inactive”. The Potency [4] was “inactive” and the Potency [5] was “inactive”.

`COc1ccc(OC)c(NC(=O)Cc2c(C(=O)O)n(C)c3ccc(C)cc23)c1` was tested, and the Potency [1] was “inactive”, the Potency [2] was “inactive” and the Potency [3] was “inactive”. For the same compound, the Potency [4] was “inactive” and the Potency [5] was “inactive”.

With `COc1cc(S(=O)(=O)Nc2ccc(C)cc2)ccc1N=Cc1c(C)c(C#N)c(=O)n(C)c1O` the Potency [1] was “inactive”, the Potency [2] was “inactive” and the Potency [3] was “inactive”. The Potency [4] was “inactive” and the Potency [5] was “inactive”.

For `Cc1ccc(NC(=O)CSc2ncn[nH]2)cc1C`, the Potency [1] was “inactive”, the Potency [2] was “inactive” and the Potency [3] was “inactive”. For the same compound, the Potency [4] was “inactive” and the Potency [5] was “inactive”.

For `COc1ccc(NS(=O)(=O)c2ccc3[nH]c4c(c3c2)CCCCCC4)cc1`, the Potency [1] was “inactive”, the Potency [2] was “inactive” and the Potency [3] was “inactive”. The outcome [4] was “inactive [at 12.7 µM]” and the Potency [5] was “inactive”.

In the case of `COC(=O)c1cc2oc(C)cc2n1Cc1cccc(Cl)c1`, the Potency [1] is reported as “inactive”, the Potency [2] is reported as “inactive” and the Potency [3] is reported as “inactive”. The Potency [4] was “inactive” and the Potency [5] was “inactive”.

`O=C1Nc2ccccc2Nc2ncccc21` was tested, and the Potency [1] was “inactive”, the Potency [2] was “inactive” and the activation [3] was -4.86% [at 17.1 µM, percent relative to cAMP agonist control]. For the same compound, the Potency [4] was “inactive” and the activity change, negative = inhibition [5] was 0.957% [at 30.8 µM].

In the case of `COc1cccc(NC(=O)Cn2cc(C(=O)C3CC3)c3ccccc32)c1`, the Potency [1] is reported as “inactive”, the Potency [2] is reported as “inactive” and the Potency [3] is reported as “inactive”. For the same compound, the Potency [4] was “inactive” and the Potency [5] was “inactive”.

`CCn1c(=O)c2sccc2n2c(CCCC(=O)N3CCN(c4cc(C)ccc4C)CC3)nnc12` was tested, and the Potency [1] was “inactive”, the Potency [2] was “inactive” and the Potency [3] was “inactive”. For the same compound, the Potency [4] was “inactive” and the Potency [5] was “inactive”.

For `Cc1ccc(C)c(-n2c3nc(=O)[nH]c(=O)c-3cc3cc([N+](=O)[O-])ccc32)c1`, the Potency [1] was 47.8 µM (active), the Potency [2] was “inactive” and the Potency [3] was “inactive”. For the same compound, the Potency [4] was “inactive” and the Potency [5] was “inactive”.

For `COc1ccccc1Nc1nc(N)nc(CN2CCC(C)CC2)n1`, the Potency [1] was “inactive”, the Potency [2] was “inactive” and the Potency [3] was “inactive”. For the same compound, the Potency [4] was “inactive” and the Potency [5] was “inactive”.

`CCSc1nnc(NC(=O)C2CCN(S(=O)(=O)c3ccccc3C(F)(F)F)CC2)s1` was tested, and the Potency [1] was “inactive”, the Potency [2] was “inactive” and the Potency [3] was “inactive”. The Potency [4] was “inactive” and the Potency [5] was “inactive”.

For `COc1cc(CNn2cnnc2)ccc1OCC(=O)NC(C)(C)C`, the Potency [1] was “inactive”, the Potency [2] was “inactive” and the Potency [3] was “inactive”. The Potency [4] was “inactive” and the Potency [5] was “inactive”.

With `CCN(CC)S(=O)(=O)c1c(Br)cc(C)cc1Br` the Potency [1] was “inactive”, the Potency [2] was “inactive” and the activation [3] was 0.523% [at 17.1 µM, percent relative to cAMP agonist control]. For the same compound, the Potency [4] was 3.79 µM (active) and the activity change, negative = inhibition [5] was -9.59% [at 30.8 µM].

`Cc1c(C(=O)N2c3ccccc3CC2C)oc2ccccc12` (stereo not given) was tested, and the Potency [1] was “inactive”, the Potency [2] was “inactive” and the Potency [3] was “inactive”. The Potency [4] was “inactive” and the Potency [5] was “inactive”.

In the case of `c1ccc(N2[C@@H]3c4ccccc4C[C@H]2c2ccccc23)cc1`, the Potency [1] is reported as “inactive”, the Potency [2] is reported as “inactive” and the activation [3] is reported as 8.36% [at 17.1 µM, percent relative to cAMP agonist control]. The Potency [4] was “inactive” and the activity change, negative = inhibition [5] was -11.2% [at 30.8 µM].

With `COc1ccc(C(C#N)N2N=C(C)CC2c2ccccc2)cc1` (stereo not given) the Potency [1] was “inactive”, the Potency [2] was “inactive” and the Potency [3] was “inactive”. For the same compound, the Potency [4] was 47.8 µM (active) and the Potency [5] was “inactive”.

Source: PubChem BioAssay (NCATS)
